According to PubChem BioAssay (Tox21):
Inconclusive results are not listed. A call without a number means that no potency is given here. Active and inactive are the calls of the source. Unless noted, calls come from the whole dose curve; as a rule, active = well fitted curve in the direction sought with a large enough effect in the repeat runs; inconclusive = weak or mixed curves; inactive = no such curve, though single readings can be large; an effect the other way counts as inactive or inconclusive.

Tests used:
[1] = qHTS assay to identify small molecule antagonists of the estrogen receptor alpha (ER-alpha) signaling pathway using the BG1 cell line in the presence of 0.1 nM 17-beta-estradiol - cell viability counter screen (AID 1259241); note: nearly all actives have a fitted effect of over 40% in size
Method in brief: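 VM7Luc4E2 cells (endogenous full-length ER-alpha, 4xERE-luciferase), cultured 5 days in charcoal-stripped serum, exposed to compounds with 0.1 nM 17beta-estradiol (final) for 22 hr at 37C. Viability read in same wells as live-cell protease fluorescence after 30 min.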

[2] = qHTS assay to identify small molecule antagonists of the androgen receptor (AR) signaling pathway using the MDA cell line in the presence of 0.5 nM R1881 - cell viability counter screen (AID 1259242); note: nearly all actives have a fitted effect of over 45% in size
Method in brief: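 Live-cell protease fluorescence, CellTiter-Fluor, 30 min at 37C. Cells: MDA-kb2, 3,000/well, preincubated 5 hr. Compounds plus 0.5 nM R1881 final, 16 hr, 37C, 0% CO2.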

[3] = target: Estrogen receptor (Homo sapiens) (UniProt P03372); assay: qHTS assay to identify small molecule antagonists of the estrogen receptor alpha (ER-alpha) signaling pathway using the BG1 cell line in the presence of 0.1 nM 17-beta-estradiol (AID 1259244); note: nearly all actives have a fitted effect of over 50% in size
Method in brief: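 Luminescence after ONE-Glo (30 min, room temperature) measured ERE-luciferase activity in VM7Luc4E2 cells treated 22 h with compound and 0.1 nM final 17beta-estradiol as stimulator.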

[4] = qHTS assay to identify small molecule HDAC inhibitors (AID 1259364);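 note: wild-type HCT-116 cells with endogenous class I/II HDAC activity; top concentration of the series differs between compounds; nearly all actives have a fitted effect of over 45% in size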
Method in brief: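 HCT-116 (wild type), 1,500 cells/well, overnight; compound 2 hr 37C 5% CO2; HDAC-Glo I/II reagent 30 min RT; luminescence readout.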

[5] = qHTS assay to identify small molecule HDAC inhibitors - cell viability counter screen (AID 1259365); note: series mostly up to about 92 µM; nearly all actives have a fitted effect of over 50% in size
Method in brief: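 Wild-type HCT-116 cells, 1,500/well, cultured overnight, then compound-treated 2 h at 37 C. Viability measured as ATP luminescence with CellTiter-Glo after 30 min at room temperature.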

[6] = qHTS assay to identify small molecule agonists of the sonic hedgehog signaling (Shh) pathway - cell viability counter screen (AID 1259366); note: nearly all actives have a fitted effect of over 50% in size; note: potency is the fitted concentration of half-maximal effect
Method in brief: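 NIH/3T3-derived Gli1-Luc reporter cells, 2,000 per well, received compound after 4 h and were treated about 23 h at 37C. Viability measured in the same wells by CellTiter-Fluor fluorescence after 1 h.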

[7] = qHTS assay to identify small molecule antagonists of the sonic hedgehog signaling (Shh) pathway - cell viability counter screen (AID 1259367); note: nearly all actives have a fitted effect of over 55% in size
Method in brief: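 Viability was read by CellTiter-Fluor fluorescence in the same wells, reagent added 23 hr into compound treatment and incubated 1 hr at 37C. The 3T3 Gli1-Luc reporter cells (2,000/well) received conditioned medium after compound and ran 24 hr.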

[8] = qHTS assay to identify small molecule agonists of the sonic hedgehog signaling (Shh) pathway (AID 1259368; calls by dose curve;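 note: NIH/3T3-derived 3T3Gli1-Luc cells carrying a stable Gli1-driven firefly luciferase reporter; series mostly up to about 92 µM; nearly all actives have a fitted effect of over 15% in size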)
Method in brief: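 Read-out: firefly luciferase luminescence from a Gli1 response element reporter stably integrated in NIH/3T3-derived 3T3Gli1-Luc cells, measured 30 min at room temperature after reagent addition. Compound exposure lasted 24 hr at 37 C, 5% CO2.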

[9] = qHTS assay to identify small molecule agonists of the androgen receptor (AR) signaling pathway in the presence of an antagonist - cell viability counter screen (AID 1259379);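 note: MDA-kb2 human breast cancer cells carrying an MMTV luciferase reporter; series mostly up to about 92 µM; nearly all actives have a fitted effect of over 25% in size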
Method in brief: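 Viability counter screen: CellTiter-Fluor fluorescence, measured in the same wells as the luciferase read-out. MDA-kb2 cells, 3,000/well, with nilutamide at 3.0uM final and compounds at 15 concentrations, 16 hr at 37C, 0% CO2.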

[10] = qHTS assay to identify small molecule agonists of the estrogen receptor beta (ER-beta) signaling pathway - cell viability counter screen (AID 1259380); note: nearly all actives have a fitted effect of over 30% in size; note: potency is the fitted concentration of half-maximal effect
Method in brief: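 Luminescence read-out (CellTiter-Glo, 30 min, room temp) taken in the same wells as the beta-lactamase reporter assay; ER-beta-UAS-bla HEK293T cells exposed to DMSO-dissolved compounds for 16 hr at 37C in 2% charcoal-stripped FBS medium.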

[11] = qHTS assay to identify small molecule antagonists of the estrogen receptor beta (ER-beta) signaling pathway - cell viability counter screen (AID 1259382);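 note: HEK293T cells carrying ER-beta-UAS-bla reporter stimulated with estradiol; series mostly up to about 92 µM; nearly all actives have a fitted effect of over 55% in size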
Method in brief: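 Luminescent ATP read-out (CellTiter-Glo, 30 min, RT) taken in the same wells as the bla reporter assay. HEK293T ER-beta-UAS-bla cells in 2% charcoal-stripped FBS were exposed to compounds with 1nM E2 for 16 hr at 37C.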

[12] = target: Estrogen receptor (Homo sapiens) (UniProt P03372); assay: qHTS assay to identify small molecule agonists of the estrogen receptor alpha (ER-alpha) signaling pathway in the presence of an antagonist (AID 1259383; calls by dose curve; note: top concentration of the series differs between compounds; nearly all actives have a fitted effect of over 15% in size)
Method in brief: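 Luciferase luminescence (ONE-Glo, 30min at room temperature) measured in VM7Luc4E2 cells after 22hr compound exposure at 15 concentrations, with 10.0nM ICI-182,780 final present; cells express endogenous ER-alpha and carry four EREs upstream of luciferase.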

[13] = qHTS assay to identify small molecule agonists or antagonists of the thyroid stimulating hormone receptor (TSHR) signaling pathway - wild type cell line counter screen (AID 1259384; calls by dose curve)
Method in brief: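 Counter screen in untransfected Hek293: compounds (15-point titration, triplicate) plus phosphodiesterase inhibitor Ro20-1724 added after 18 h plating; 30 min RT. Intracellular cAMP via competitive d2/cryptate immunoassay, 1 h incubation.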

[14] = target: Thyrotropin receptor (Homo sapiens) (UniProt P16473); assay: qHTS assay to identify small molecule antagonists of the thyroid stimulating hormone receptor (TSHR) signaling pathway (AID 1259385; calls by dose curve; note: nearly all actives have a fitted effect of over 20% in size)
Method in brief: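 Antagonist mode: compound-treated TSHR-expressing HEK293 cells were stimulated with 1.5 ng/mL TSH (final) in presence of Ro20-1724 for 30 min at RT. HTRF cAMP detection after 1 h; each compound tested at 15 concentrations, triplicate.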

[15] = target: Estrogen receptor beta (Homo sapiens) (UniProt Q92731); assay: qHTS assay to identify small molecule agonists of the estrogen receptor beta (ER-beta) signaling pathway (AID 1259377; active = well fitted activation curve with a large enough effect in the signal ratio in the repeat runs, not every such curve was filed as active; the % refers to the signal ratio)
Method in brief: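 ER-beta-UAS-bla HEK293T cells in medium with 2% charcoal-stripped FBS were exposed to compounds for 16 h at 37C. Beta-lactamase reporter activity was read as fluorescence after 2 h with LiveBLAzer B/G FRET substrate at room temperature.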

[16] = target: Estrogen receptor beta (Homo sapiens) (UniProt Q92731); assay: qHTS assay to identify small molecule antagonists of the estrogen receptor beta (ER-beta) signaling pathway (AID 1259378; active = well fitted inhibition curve with a large enough effect in the signal ratio in the repeat runs, not every such curve was filed as active; the % refers to the signal ratio; note: potency is the fitted concentration of half-maximal effect)
Method in brief: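 Antagonist mode: compounds added to beta-lactamase reporter HEK293T ER-beta-UAS cells stimulated with E2 (1nM final), 16 hr at 37C. LiveBLAzer B/G FRET substrate, 2 hours room temperature, fluorescence read-out.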

[17] = qHTS assay to identify small molecule phospholipidosis (PLD) inducers (AID 1259344; active = well fitted curve in the direction sought with a large enough effect; an effect the other way counts as inactive or inconclusive)
Method in brief: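 Phospholipid accumulation was scored by imaging: fixed, Hoechst-counterstained HepG2 cells stained with LipidTOX Red after 24 h compound exposure at 37 C. Read-outs were pit count and pit intensity per well or per cell, with amiodarone and DMSO controls.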

[18] = qHTS assay to identify small molecule antagonists of the sonic hedgehog signaling (Shh) pathway (AID 1259369; calls by dose curve; note: nearly all actives have a fitted effect of over 45% in size)
Method in brief: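 Luminescence readout: firefly Luc under Gli1 response element in 3T3Gli1-Luc cells (NIH/3T3 clone). Antagonist mode, stimulation by conditioned medium; compound exposure 24hr at 37 C, 5% CO2.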

Estrogen receptor beta (Homo sapiens), sequence (Q92731 whole entry, looked up): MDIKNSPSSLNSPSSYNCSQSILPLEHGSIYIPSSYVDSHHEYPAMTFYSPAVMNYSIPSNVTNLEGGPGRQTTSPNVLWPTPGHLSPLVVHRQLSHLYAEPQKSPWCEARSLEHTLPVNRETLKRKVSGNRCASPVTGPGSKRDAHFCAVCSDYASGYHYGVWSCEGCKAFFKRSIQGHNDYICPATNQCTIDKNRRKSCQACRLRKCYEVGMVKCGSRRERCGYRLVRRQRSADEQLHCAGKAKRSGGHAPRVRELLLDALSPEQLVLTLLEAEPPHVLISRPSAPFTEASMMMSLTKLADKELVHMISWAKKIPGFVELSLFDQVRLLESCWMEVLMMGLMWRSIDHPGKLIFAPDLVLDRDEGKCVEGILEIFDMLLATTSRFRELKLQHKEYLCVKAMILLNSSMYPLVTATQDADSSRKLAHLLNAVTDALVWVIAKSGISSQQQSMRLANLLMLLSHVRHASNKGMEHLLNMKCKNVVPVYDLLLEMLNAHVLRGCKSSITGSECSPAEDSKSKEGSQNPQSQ
Estrogen receptor (Homo sapiens), sequence (P03372 whole entry, looked up): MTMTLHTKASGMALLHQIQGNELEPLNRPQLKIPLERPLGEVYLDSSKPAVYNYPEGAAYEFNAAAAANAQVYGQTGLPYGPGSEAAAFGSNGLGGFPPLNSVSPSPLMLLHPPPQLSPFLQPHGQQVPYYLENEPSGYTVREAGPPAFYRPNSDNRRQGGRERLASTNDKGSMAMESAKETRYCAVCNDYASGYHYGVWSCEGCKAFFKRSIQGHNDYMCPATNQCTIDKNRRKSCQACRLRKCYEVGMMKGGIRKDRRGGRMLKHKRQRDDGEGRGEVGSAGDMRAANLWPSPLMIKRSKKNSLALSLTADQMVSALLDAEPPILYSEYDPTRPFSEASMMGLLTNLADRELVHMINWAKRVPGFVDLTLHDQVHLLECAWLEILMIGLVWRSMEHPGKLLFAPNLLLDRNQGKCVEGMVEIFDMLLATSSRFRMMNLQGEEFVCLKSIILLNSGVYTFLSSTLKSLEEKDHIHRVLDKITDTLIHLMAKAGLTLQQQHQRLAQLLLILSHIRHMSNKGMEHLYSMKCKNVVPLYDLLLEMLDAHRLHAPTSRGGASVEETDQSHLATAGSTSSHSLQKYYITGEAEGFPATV
Thyrotropin receptor (Homo sapiens), sequence (P16473 whole entry, looked up): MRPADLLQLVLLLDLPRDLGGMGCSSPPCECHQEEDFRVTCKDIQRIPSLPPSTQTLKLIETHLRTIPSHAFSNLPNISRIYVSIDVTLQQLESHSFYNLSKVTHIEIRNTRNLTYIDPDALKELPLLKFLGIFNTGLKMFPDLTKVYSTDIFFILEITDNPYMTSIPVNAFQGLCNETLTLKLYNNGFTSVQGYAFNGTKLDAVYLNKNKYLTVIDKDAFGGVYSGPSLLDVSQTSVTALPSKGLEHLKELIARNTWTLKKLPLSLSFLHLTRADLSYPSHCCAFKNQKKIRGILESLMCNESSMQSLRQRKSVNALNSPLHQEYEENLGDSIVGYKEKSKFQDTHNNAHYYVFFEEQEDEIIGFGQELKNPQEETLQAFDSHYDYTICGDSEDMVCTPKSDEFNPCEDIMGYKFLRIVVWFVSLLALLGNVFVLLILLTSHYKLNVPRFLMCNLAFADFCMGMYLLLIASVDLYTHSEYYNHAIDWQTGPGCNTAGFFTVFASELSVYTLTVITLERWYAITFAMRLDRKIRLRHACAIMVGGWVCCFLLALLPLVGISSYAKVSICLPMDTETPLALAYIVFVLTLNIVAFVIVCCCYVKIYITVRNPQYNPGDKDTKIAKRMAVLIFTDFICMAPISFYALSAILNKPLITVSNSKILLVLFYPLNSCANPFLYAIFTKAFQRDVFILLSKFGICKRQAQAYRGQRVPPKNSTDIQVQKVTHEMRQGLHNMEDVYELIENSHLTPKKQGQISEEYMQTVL

Structure (SMILES)	Potency [1]	Potency [2]	Potency [3]	Potency [4]	Potency [5]	Potency [6]	Potency [7]	Potency [8]	Potency [9]	Potency [10]	Potency [11]	Potency [12]	outcome [13]	Potency [14]	Potency [15]	Potency [16]	outcome [17]	Potency [18]
O=C(O)C(F)(F)C(F)(F)C(F)(F)C(F)(F)C(F)(F)C(F)(F)C(F)(F)C(F)(F)C(F)(F)F	inactive	inactive	inactive	inactive	inactive	inactive	inactive	inactive	inactive	10.9 µM (active)	inactive	inactive	inactive	inactive				
c1ccoc1	inactive	inactive	inactive	inactive	inactive	inactive	inactive	inactive	inactive	inactive	inactive	inactive	inactive	inactive	inactive	inactive		
CC(=O)[C@H]1CC[C@H]2[C@@H]3CC[C@H]4C[C@](C)(O)CC[C@]4(C)[C@H]3CC[C@]12C	inactive	inactive		inactive	inactive	inactive	inactive	inactive	inactive	inactive	inactive	inactive	inactive	inactive	inactive	2.11 µM (active)	inactive	inactive
C=CC(=O)OCCCCO	inactive	inactive	inactive	inactive	inactive	61.1 µM (active)		inactive	inactive		inactive	inactive	inactive	inactive	inactive	inactive		
